Source: PubChem BioAssay
Compounds with a hit are over-represented: about 2.6% of the library has one in this group of screens.
Cruzain inh Det: cruzain (T. cruzi) inhibition with detergent; AID 1478; purified cruzain, Z-FR-AMC fluorescence, 0.01% Triton; 200,000 compounds, 0.43% hits; P25779; Potency, µM, for the others: max response, negative = inhibition, actives largely listed as inhibitors;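 further: plate controls were neutral wells for no effect and buffer without enzyme for full effect; nearly all actives have a fitted effect of over 40% in size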
Target sequence (P25779 123-467 limits assumed): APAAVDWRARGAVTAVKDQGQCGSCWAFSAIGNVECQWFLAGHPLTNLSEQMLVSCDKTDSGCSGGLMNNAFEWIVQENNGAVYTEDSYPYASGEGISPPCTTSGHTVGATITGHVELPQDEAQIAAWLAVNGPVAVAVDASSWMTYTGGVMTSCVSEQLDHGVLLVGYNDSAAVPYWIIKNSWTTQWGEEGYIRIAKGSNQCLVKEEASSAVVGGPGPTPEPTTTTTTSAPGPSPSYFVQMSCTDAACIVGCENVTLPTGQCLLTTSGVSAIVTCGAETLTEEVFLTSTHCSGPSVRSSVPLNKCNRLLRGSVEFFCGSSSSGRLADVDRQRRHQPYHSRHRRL
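Sodium acetate buffer (100 mM, pH 5.5) containing 5 mM DTT and 0.01% Triton X-100 hosted 1.5 nM cruzain and test compound for 15 min at room temperature. Cleavage of 2 uM Z-FR-AMC was then tracked by fluorescence.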
Cruzain noTriton: blocks cruzain activity in detergent-free assay | 200,000 compounds, 2.3% hits | AID 1476 | purified cruzain, Z-FR-AMC fluorescence, no detergent | Potency, µM, inactives show max response, negative = inhibition, hits mostly inhibitors;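 further: plate controls were enzyme without inhibitor for no effect and buffer without enzyme for full effect; nearly all actives have a fitted effect of over 40% in size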
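Purified cruzain at 1.5 nM, pre-incubated 15 min with compound at room temperature in 100 mM sodium acetate pH 5.5, 5 mM DTT, 0.00005% Triton X-100. Reaction started with 2 uM Z-FR-AMC; AMC fluorescence increase over 60 s gives rate.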
An asterisk follows results filed as active; ? = inconclusive. The call rests on the fitted dose curve; in most records, active means well fitted curve in the direction sought with a large enough effect; inconclusive means small, poorly fitted or top-dose-only effect, or another doubt; inactive means no such curve, though single readings can be large; an effect the other way counts as inactive or inconclusive. Potency means the concentration at half of the fitted maximal effect.

SMILES	Cruzain inh Det	Cruzain noTriton
Cc1nn(CC(=O)NCc2cccc(F)c2)c(=O)c2c(C)n(-c3ccc(Cl)cc3)nc12	4%	9%
CCSc1nnc(NC(=O)COc2cccc3ccccc23)s1	-8%	13µM*
CC(C)NC(=S)N=Nc1c(O)[nH]c2ccc(C(C)C)cc12	-8%	4%
O=C(Nc1noc2ccccc12)c1cccc(Cl)c1Cl	-4%	25µM*
Cc1cn2c(=O)c(S(=O)(=O)NCCc3ccccc3)c(C)nc2s1	-5%	-19%
Nc1[nH]nc2c1NN(c1ccc(Cl)cc1Cl)N2	-17%	20µM*
O=C(N/N=C/c1cccc([N+](=O)[O-])c1)c1cc2c(ccc3ccccc32)o1	-13%	10µM*
CCOCCCn1c(SCC(=O)NCc2ccco2)nc2c(sc3ccccc32)c1=O	-3%	-4%
COc1cccc(Nc2nnc(SCc3nc4ccccc4s3)s2)c1	-9%	-13%
O=C1/C(=C/c2ccc(F)cc2)SC(=S)N1Nc1ncc(C(F)(F)F)cc1Cl	-8%	?
Cc1c(Cl)cccc1-n1ncc(C(=O)N2CCC(C)CC2)c1C1CCN(C(=O)OC(C)(C)C)CC1	-1%	?
CCC(=O)Nc1ccc(Nc2ccccc2)cc1	0%	-10%
CCCn1c(SCC(=O)N2N=C3/C(=C/c4ccc(OC)cc4)CCCC3C2c2ccc(OC)cc2)n[nH]c1=O (stereo not drawn)	-11%	15%
COc1cc([N+](=O)[O-])ccc1NC(=O)CSc1nc2ccccc2n1-c1ccccc1	-2%	13µM*
COc1cccc(CN2c3ccccc3-c3nc(SCC(=O)Nc4ccccc4Cl)ncc3S2(=O)=O)c1	-3%	16µM*
O=C(Cn1c(=O)n(Cc2nc(-c3ccccc3)no2)c(=O)c2cc3c(cc21)OCO3)Nc1cccc(C(F)(F)F)c1	1%	5µM*
O=C(CC1S/C(=N/N=C/c2c[nH]c3ccc(OCc4ccccc4)cc23)NC1=O)Nc1ccccc1 (stereo not drawn)	-4%	6.3µM*
CCOC(=O)c1ccc(NC(=O)CSc2cc(-c3ccccc3)nc(C)n2)cc1	-8%	8%
CSc1nnc2c3cc(F)ccc3n(Cc3ccccc3)c2n1	-29%	-16%
Cc1cc(C)cc(NCc2cc(=O)oc3cc(-c4ccccc4)c(O)cc23)c1	1%	?
CCOC(=O)c1cnc2ccc(OC)cc2c1NCCc1ccccc1	-13%	-1%
Cc1oc(C)c2c(=O)cc(-c3ccc4c(c3)OCO4)cc(OC(=O)c3cccc(Br)c3)c12	-3%	25µM*
Cc1ccc(NC(=O)c2cc(S(=O)(=O)N3CCc4ccccc43)cn2C)c(Cl)c1	-3%	-5%
COc1ccc(-c2nc(C)c(CCNC(=O)c3ccc(F)c(F)c3)s2)cc1	-16%	8%
COc1ccc(Cn2ccnc2SCC(=O)Nc2cc(C(F)(F)F)ccc2Cl)cc1	-11%	5%
SMILES	Cruzain inh Det	Cruzain noTriton
Cc1ccc(C(=O)c2sc(Nc3ccccc3)c(S(=O)(=O)c3ccccc3)c2N)c(C)c1	-2%	7.9µM*
CC(C)=CCOc1ccc(/C=C/C(=O)c2ccc(OCC=C(C)C)cc2OCC(=O)O)cc1	20µM*	?
CN(C)S(=O)(=O)c1cccc(C(=O)C2=C3SC=C(c4ccccc4)N3CC2)c1	-4%	25µM*
O=C(Nc1ccc(O)c(-c2nc3ccccc3o2)c1)c1ccco1	-1%	-9%
CC1=C(C(=O)Nc2cccnc2)C(c2ccccc2)n2nc(SCc3ccccc3Cl)nc2N1 (stereo not drawn)	-2%	1%
CCCCCCCCCCCCCCCCOC[C@H](COP(=O)([O-])OCC[N+](C)(C)C)OC(=O)NC	-4%	?
Cc1ccc(S(=O)(=O)c2nc(-c3cccs3)oc2SCC(=O)Nc2cc(C)cc(C)c2)cc1	-5%	-27%
COc1ccc(CC(=O)Nc2ccc(-c3noc(-c4cccc(OC)c4)n3)cc2)cc1	3%	7.9µM*
CCCCn1c(SCc2nc3ccccc3s2)nc2ccccc2c1=O	-5%	-3%
COc1ccccc1-c1cc(C(=O)N/N=C/c2cccs2)c2ccccc2n1	-10%	-13%
COc1ccc(-c2nc3ccccc3o2)cc1NC(=O)c1ccc(N2CCC(C)CC2)c([N+](=O)[O-])c1	1%	-10%
CCOc1ccccc1CNC(=O)C(CC)n1nc(C)c2c(C)n(-c3ccccc3)nc2c1=O (stereo not drawn)	-3%	0%
CC(=O)N1CCc2c(sc3c2c(=O)n(-c2ccccc2)c(=O)n3Cc2cccc(C(F)(F)F)c2)C1	-16%	?
COc1ccccc1CNC(=O)c1cc2c(s1)-c1ccc(Cl)cc1SC2	-5%	-12%
COc1cccc(-c2nn(-c3ccccc3)cc2/C=C\C(=O)c2cccs2)c1	3%	13µM*
COc1ccc(N(C)C(=O)CCn2cnc3onc(-c4ccc(F)cc4)c3c2=O)c(OC)c1	-6%	25%
CCOc1ccc(CCNC(=O)CCc2c(C)nc3cc(-c4ccccc4OC)nn3c2C)cc1	-4%	?
Cc1cc(C)c(S(=O)(=O)Nc2cccc(-c3cn4ccccc4n3)c2)c(C)c1	-2%	?
COc1ccc(C(=O)NCc2ccc3c(c2)CCN3C(=O)c2ccc(Cl)cc2)c(OC)c1	0%	2%
Cc1ccc(NC(=O)c2ccc(OC(=O)C(C)Oc3ccc(Cl)cc3C)cc2)cc1 (stereo not drawn)	2%	7.9µM*
C[C@@H]1CC[C@H]2[C@H](C)C3[C@H](C[C@H]4[C@@H]5CC=C6C[C@@H](O)CC[C@@]6(C)[C@@H]5C[C@@H](O)[C@]34C)N2C1 (stereo partly drawn)	-3%	-6%
Cc1ccc(-c2cn(-c3ccc(Cl)cc3)c(S(=O)(=O)CC(=O)Nc3ccccc3)n2)cc1	-18%	16µM*
Cc1ccccc1OCCC(=O)NCCc1ccc(S(N)(=O)=O)cc1	0%	9%
[S-]C(=Nc1ccc(Cl)cc1)N[n+]1ccccc1	20µM*	7.9µM*
COCCN1CN=C(Nc2nc3ccccc3o2)NC1	8%	-1%
SMILES	Cruzain inh Det	Cruzain noTriton
CCOc1ccc(-c2cccc(NS(=O)(=O)c3c(C)cc(C)cc3C)c2)nn1	-8%	-14%
COCCCNc1nc2c(-c3ccccc3)nnn2c2ccccc12	0%	3%
Cc1ccccc1Nc1oc(-c2ccccc2)nc1-c1cccc2ccccc12	-2%	-19%
COc1cc(OC)c(OC)cc1CNc1sc2c(c1C(=O)Nc1ccccc1OC)CCC2	-6%	1%
Cc1cc(C)cc(-n2cnc3cc(C(=O)NCCc4ccccc4)ccc32)c1	-2%	10%
O=C(CSc1nnc(-c2ccccc2)c(-c2ccccc2)n1)NCc1ccco1	-12%	?
O=C1OCCN1C(=O)[C@H]1[C@H](c2ccccc2)C(c2ccc(F)cc2)=NN1c1ccc(Br)cc1	-6%	20µM*
CCCN1C(=O)C(Cc2nc3ccccc3c(=O)n2CC)c2ccccc21 (stereo not drawn)	-3%	9%
COc1cccc2cc(-c3cn4c(n3)sc3cc(F)ccc34)c(=O)oc12	0%	4%
